Results from ChEMBL document CHEMBL3988442, “University of Dundee, Small-Polar-MMV Screening Library” (2021).
For some assays here: Measured potencies and affinities stand elsewhere.

Columns and labels:
Set-up in all cases: scale not given: direction of the effect not stated beside the values
[1] = target: Protein translocase subunit SecA (Escherichia coli (strain K12)) (UniProt P10408); assay: Assay to Identify E. coli SecA ATPase Inhibitors; type: functional; conditions: 30 µM
[2] = target: T1, Ubiquitin-activating enzyme e1, putative (Leishmania donovani (strain BPK282A1)) (UniProt E9BSI1); assay: Leishmania donovani Ubiquitin Activating Enzyme (LdE1); type: functional; conditions: 30 µM
T1 sequence (whole entry): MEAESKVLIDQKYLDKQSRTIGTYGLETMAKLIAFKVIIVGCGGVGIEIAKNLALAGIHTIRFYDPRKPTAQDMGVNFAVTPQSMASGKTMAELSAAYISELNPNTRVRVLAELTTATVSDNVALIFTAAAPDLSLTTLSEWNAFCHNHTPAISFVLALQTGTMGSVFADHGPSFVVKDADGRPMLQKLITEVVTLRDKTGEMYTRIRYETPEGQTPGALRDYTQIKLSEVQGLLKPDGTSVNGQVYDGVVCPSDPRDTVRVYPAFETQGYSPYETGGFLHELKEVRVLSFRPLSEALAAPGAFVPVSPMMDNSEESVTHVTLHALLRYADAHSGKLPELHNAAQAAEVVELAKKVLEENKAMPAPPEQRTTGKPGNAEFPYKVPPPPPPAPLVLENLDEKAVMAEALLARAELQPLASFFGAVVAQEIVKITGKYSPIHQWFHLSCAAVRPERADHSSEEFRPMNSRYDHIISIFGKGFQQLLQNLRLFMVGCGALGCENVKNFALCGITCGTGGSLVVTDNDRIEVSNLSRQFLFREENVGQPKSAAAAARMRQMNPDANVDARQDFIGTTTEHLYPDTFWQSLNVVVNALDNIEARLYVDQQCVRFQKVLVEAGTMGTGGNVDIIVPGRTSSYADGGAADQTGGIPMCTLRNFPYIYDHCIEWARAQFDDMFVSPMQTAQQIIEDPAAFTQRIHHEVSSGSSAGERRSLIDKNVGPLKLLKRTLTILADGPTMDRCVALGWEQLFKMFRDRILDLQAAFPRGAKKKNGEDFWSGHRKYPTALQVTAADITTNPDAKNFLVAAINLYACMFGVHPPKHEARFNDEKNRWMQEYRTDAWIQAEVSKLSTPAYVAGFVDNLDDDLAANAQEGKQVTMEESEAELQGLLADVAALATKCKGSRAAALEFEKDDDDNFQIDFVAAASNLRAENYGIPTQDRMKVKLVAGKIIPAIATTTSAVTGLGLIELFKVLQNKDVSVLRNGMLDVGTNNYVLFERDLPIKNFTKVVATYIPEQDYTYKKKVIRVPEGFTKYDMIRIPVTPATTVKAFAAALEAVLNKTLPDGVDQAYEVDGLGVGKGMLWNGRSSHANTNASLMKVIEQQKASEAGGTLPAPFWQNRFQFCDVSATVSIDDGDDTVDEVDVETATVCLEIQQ

[3] = target: AMP-activated protein kinase, AMPK (Homo sapiens) (UniProt P54646+O43741+P54619+Q9UGJ0+Q9Y478+Q13131+Q9UGI9); assay: AMP-dependent Kinase enzyme assay. An in vitro enzyme assay that detects ADP turnover that is directly proportional to AMPK activity. This uses naive AMPK that is activated during the assay with MK-8722; type: functional; conditions: 30 µM
[4] = target: Sialic acid-binding Ig-like lectin 9 (Homo sapiens) (UniProt Q9Y336); assay: Hs-Siglec9 ALPHAscreen SOP 20170721; conditions: 10 µM
Trypanosoma cruzi = assay: Trypanosoma cruzi phosphomannomutase and mannose-1-phosphate guanylyltransferase assay; type: functional; conditions: 10 µM
[5] = target: T2, Arginase-2, mitochondrial (Homo sapiens) (UniProt P78540); assay: in vitro enzyme assay to detect the production of urea directly proportional to the activity of Arginase II; type: functional; conditions: 33.3 µM; further: in the data most compounds retested in dose-response had high values
T2 sequence (whole entry): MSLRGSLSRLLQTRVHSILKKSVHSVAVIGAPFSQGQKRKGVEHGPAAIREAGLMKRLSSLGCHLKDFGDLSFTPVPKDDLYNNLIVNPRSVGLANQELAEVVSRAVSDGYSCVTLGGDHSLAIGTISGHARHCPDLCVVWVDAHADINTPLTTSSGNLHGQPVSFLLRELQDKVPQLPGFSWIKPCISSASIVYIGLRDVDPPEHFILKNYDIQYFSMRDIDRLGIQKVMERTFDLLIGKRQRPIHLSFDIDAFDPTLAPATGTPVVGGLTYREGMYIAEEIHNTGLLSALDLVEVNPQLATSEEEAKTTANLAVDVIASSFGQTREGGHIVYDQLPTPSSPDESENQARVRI

[6] = target: T3, Proteasome subunit beta (Trypanosoma cruzi) (UniProt O96673); assay: Trypanosoma cruzi proteasome chymotrypsin-like activity (TcProtChymo) assay.; further: in the data most compounds retested in dose-response had high values; type: functional; conditions: 9.37 µM
T3 sequence (whole entry): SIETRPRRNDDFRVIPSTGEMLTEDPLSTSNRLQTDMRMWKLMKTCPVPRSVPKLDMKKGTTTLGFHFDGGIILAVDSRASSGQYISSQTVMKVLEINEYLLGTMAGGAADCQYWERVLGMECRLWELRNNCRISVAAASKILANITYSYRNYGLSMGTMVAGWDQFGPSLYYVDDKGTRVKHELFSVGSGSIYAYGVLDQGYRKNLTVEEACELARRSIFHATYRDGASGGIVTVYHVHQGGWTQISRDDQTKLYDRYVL

Homo sapiens = organism: Homo sapiens; assay: To identify inhibition of the IFN signalling (Jak-Stat) pathway via expression of an eGFP reporter gene under the control of an IFN-stimulated response element (ISRE) containing MxA promoter.; type: functional; conditions: 30 µM
[7] = target: T4, Tyrosyl-tRNA synthetase, putative (Trypanosoma cruzi (strain CL Brener)) (UniProt Q4DSP6); assay: Trypanosoma cruzi tyrosyl tRNA synthetase (TcYRS) _High Tyrosine SOP; type: functional; conditions: 30 µM; further: in the data most compounds retested in dose-response had high values
T4 sequence (whole entry): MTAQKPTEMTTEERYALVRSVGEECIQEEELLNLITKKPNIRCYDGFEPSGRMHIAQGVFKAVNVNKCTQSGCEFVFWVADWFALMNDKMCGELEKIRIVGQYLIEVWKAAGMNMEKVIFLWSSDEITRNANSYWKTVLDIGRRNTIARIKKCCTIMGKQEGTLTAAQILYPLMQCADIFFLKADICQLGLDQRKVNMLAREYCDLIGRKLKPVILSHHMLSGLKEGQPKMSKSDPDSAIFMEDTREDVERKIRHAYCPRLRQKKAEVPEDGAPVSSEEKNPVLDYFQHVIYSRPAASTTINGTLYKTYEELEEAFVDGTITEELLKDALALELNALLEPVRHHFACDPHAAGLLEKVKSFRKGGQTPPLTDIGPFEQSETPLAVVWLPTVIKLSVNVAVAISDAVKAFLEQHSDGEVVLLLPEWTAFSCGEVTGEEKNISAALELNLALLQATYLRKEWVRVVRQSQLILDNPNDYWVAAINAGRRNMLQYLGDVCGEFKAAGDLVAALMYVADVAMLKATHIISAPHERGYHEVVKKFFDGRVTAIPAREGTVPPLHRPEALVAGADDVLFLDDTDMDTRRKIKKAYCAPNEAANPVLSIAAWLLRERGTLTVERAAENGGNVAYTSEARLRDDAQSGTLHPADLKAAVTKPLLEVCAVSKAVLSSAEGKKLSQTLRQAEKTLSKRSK

[8] = target: T4, Tyrosyl-tRNA synthetase, putative (Trypanosoma cruzi (strain CL Brener)); assay: Trypanosoma cruzi tyrosyl tRNA synthetase (TcYRS) SOP; type: functional; conditions: 30 µM
[9] = target: Chromo domain-containing protein 1 (Saccharomyces cerevisiae (strain ATCC 204508 / S288c) (Baker's yeast)) (UniProt P32657); assay: ScCHD-1 Enzyme Inhibition Assay; type: functional; conditions: 30 µM; further: in the data most compounds retested in dose-response had high values
Chain of Chromo domain-containing protein 1 (Saccharomyces cerevisiae (strain ATCC 204508 / S288c) (Baker's yeast)) (P32657 whole entry, the tested form may be a part): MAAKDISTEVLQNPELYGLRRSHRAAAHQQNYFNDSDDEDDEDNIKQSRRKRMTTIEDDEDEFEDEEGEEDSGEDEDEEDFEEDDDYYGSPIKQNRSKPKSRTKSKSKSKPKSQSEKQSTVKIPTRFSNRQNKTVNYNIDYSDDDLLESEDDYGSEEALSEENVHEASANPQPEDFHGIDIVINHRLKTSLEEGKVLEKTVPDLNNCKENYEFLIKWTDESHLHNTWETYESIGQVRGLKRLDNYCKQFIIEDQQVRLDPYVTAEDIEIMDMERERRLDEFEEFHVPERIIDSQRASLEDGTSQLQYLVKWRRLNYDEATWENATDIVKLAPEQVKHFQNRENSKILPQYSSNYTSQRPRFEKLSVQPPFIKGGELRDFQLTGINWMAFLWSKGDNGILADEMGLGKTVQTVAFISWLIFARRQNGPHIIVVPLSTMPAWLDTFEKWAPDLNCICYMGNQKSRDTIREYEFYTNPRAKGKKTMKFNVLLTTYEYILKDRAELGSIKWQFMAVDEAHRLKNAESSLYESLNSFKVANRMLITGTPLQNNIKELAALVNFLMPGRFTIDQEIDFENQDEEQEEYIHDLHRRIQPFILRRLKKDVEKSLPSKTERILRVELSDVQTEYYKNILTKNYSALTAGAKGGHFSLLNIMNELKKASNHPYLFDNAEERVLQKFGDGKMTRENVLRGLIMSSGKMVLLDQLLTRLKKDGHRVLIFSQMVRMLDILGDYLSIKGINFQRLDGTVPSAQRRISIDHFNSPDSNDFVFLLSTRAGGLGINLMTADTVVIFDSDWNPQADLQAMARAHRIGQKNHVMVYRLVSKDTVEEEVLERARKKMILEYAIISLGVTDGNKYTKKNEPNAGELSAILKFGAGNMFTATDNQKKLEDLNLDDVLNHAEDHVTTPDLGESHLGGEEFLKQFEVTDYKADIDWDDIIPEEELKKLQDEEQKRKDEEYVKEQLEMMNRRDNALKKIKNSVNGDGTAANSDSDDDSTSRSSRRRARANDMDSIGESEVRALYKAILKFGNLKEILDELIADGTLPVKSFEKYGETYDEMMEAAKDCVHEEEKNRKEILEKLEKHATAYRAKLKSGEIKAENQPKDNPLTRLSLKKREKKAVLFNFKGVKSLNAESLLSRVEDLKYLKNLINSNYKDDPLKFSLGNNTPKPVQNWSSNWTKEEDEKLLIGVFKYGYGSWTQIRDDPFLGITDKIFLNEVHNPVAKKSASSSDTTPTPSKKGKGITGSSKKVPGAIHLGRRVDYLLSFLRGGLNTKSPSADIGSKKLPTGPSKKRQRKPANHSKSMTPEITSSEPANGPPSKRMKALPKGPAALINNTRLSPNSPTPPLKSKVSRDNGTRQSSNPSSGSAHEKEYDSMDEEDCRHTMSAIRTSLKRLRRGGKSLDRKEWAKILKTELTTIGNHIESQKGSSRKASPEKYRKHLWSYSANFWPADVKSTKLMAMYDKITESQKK

Chain of Sialic acid-binding Ig-like lectin 9 (Homo sapiens) (Q9Y336 whole entry): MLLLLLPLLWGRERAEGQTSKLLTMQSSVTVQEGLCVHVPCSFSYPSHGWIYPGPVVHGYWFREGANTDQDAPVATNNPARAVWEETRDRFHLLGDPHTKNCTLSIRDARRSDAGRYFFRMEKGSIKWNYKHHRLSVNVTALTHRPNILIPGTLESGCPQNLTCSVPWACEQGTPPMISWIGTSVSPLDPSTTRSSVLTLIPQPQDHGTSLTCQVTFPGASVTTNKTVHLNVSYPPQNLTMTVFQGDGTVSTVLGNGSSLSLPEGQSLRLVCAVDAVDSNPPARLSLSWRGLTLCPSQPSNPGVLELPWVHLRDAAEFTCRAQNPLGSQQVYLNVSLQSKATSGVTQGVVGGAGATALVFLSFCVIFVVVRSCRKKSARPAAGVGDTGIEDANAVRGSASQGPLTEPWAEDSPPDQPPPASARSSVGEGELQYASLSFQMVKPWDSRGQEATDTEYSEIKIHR
Chain of Protein translocase subunit SecA (Escherichia coli (strain K12)) (P10408 whole entry): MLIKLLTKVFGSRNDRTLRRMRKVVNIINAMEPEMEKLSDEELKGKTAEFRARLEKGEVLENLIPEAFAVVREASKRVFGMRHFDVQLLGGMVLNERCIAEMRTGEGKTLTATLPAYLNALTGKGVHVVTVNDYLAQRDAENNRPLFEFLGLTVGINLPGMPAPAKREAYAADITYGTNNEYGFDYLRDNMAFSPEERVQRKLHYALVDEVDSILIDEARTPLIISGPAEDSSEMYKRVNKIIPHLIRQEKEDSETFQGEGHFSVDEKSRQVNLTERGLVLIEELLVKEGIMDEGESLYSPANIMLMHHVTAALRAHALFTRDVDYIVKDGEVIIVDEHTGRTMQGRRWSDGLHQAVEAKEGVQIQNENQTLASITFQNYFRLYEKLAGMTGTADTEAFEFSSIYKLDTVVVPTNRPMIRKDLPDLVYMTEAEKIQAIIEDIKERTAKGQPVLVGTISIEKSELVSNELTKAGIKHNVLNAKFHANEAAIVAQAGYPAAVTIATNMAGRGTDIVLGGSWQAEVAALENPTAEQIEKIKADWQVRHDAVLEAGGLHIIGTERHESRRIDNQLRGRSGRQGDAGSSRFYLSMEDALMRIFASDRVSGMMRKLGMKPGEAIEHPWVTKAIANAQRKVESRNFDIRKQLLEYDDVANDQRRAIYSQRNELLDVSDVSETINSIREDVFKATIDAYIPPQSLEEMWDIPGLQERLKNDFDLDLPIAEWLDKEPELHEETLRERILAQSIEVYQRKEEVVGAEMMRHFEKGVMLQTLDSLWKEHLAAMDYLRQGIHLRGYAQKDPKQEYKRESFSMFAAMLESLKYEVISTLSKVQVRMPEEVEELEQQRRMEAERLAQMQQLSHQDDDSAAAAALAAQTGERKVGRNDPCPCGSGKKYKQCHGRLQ

Compound	Percent Effect [1]	Percent Effect [2]	Percent Effect [3]	Percent Effect [4]	Percent Effect (Trypanosoma cruzi)	Percent Effect [5]	Percent Effect [6]	Percent Effect (Homo sapiens)	Percent Effect [7]	Percent Effect [8]	Percent Effect [9]
CC(C(=O)N1CCCN(c2ncccc2C#N)CC1)n1ccnc1 (stereo unspecified)	-2.42%	21.1%	0.0866%	-9.53%	5.13%	-1.08%	7.19%	14%	10.3%	18.5%	-9.73%
Cc1n[nH]c(C(=O)NCc2ccnc(OCC(F)(F)F)c2)c1Br	-4.7%	23.7%	-2.47%	1.14%	8.08%	-0.383%	18.4%	5.22%	6.37%	24.4%	-11.1%
CCNc1cc2c(nn1)CCN(C(=O)Cc1noc3ccccc13)C2	-6.38%	13.2%	-1.77%	6.44%	5.51%	0%	-3.47%	5.21%	4.43%	16.1%	-4.69%
Cc1noc(C)c1C(=O)NCc1ccnc(OCC(F)(F)F)c1	-3.23%	26.3%	-1.27%	0.107%	7.52%	0%	11.2%	10.2%	7.35%	9.76%	-11%
Cn1cc(C2CCCN2Cc2csc(-c3ccsc3)n2)cn1 (stereo unspecified)	-1.56%	-2.53%	-11.2%	3.12%	-7.46%	0.76%	3.36%	8.82%	-24.1%	3.8%	-2%
Cc1nc(C)n(CC2CCCN2Cc2nc(C3CC3)no2)n1 (stereo unspecified)	-1.33%	2.63%	-3.31%	-2.5%	4.32%	-3.83%	1.34%	-15.7%	2.45%	4.88%	-4.84%
CC(=O)Nc1nc(C(=O)Nc2ccc(F)cc2)cs1	-2.09%	15.6%	28%	-6.42%	-1.86%	-15.4%	16.7%	8.03%	7.62%	18.8%	3.31%
CCc1cnc(N)nc1NCCN1CCCCC1	-4.23%	13%	1.45%	11.9%	6.59%	2.76%	7.16%	4.63%	7.53%	16.1%	-7.73%
CCOc1ncccc1NC(=O)NCC(O)c1ccccc1OC (stereo unspecified)	-2.5%	22.8%	4.8%	-4.05%	4.06%	4.94%	9.75%	23.4%	3.45%	21.5%	-7.12%
O=C(Cc1ccccn1)N1C[C@@H]2CC[C@H](C1)N(Cc1ccccc1)C2=O	-1.67%	2.7%	0.96%	6.03%	-4.05%	-4.29%	14.7%	12%	5.82%	4.88%	-2.65%
Cc1ccccc1C(=O)N1CCC(n2nnc3cc(F)ccc32)CC1	-4.02%	5.33%	12%	0.882%	-3.35%	1.17%	5.02%	7.34%	4.25%	11.5%	-5%
O=C(Cc1noc2ccccc12)N1CCCC1c1noc(C2CC2)n1 (stereo unspecified)	0.239%	-2.7%	-6.79%	3.85%	-4.62%	0%	7.39%	86.2%	2.46%	-6.17%	5.86%
Cc1nccn1C1CCCN(C(=O)c2ccc3c(c2)COC3)C1 (stereo unspecified)	-0.738%	-2.7%	-1%	7.4%	3.44%	0.554%	-5.39%	-3.77%	4.95%	13.4%	-0.0787%
Cc1cc(C(=O)N2CCCC(c3noc(C)n3)C2)[nH]n1 (stereo unspecified)	-10.3%	15.2%	-4.15%	16.6%	10.3%	-3.04%	-2.21%	12.9%	8.37%	21.5%	-9.72%
Cc1nc(C)n(CC2CN(Cc3cccc(C#N)c3)CCO2)n1 (stereo unspecified)	-0.461%	13.5%	-1.52%	2.34%	2.74%	0.802%	14.6%	0.861%	-10.3%	18.5%	-3.18%
CN1CCCC1c1cccc(Cc2ccccc2F)n1 (stereo unspecified)	-3.07%	-20.3%	13.4%	1.77%	-0.79%	-3.02%	-1.87%	49.3%	14%	11.7%	0.4%
